# Reference: PubChem BioAssay (Tox21)
# Records with an inconclusive call do not appear. The source made the active and inactive calls. The call rests on the fitted dose curve; in most records, active means well fitted inhibition curve with a large enough effect in the repeat runs; inconclusive means weak or mixed curves; inactive means flat fitted curve, though single readings scatter.
# Biological target: Voltage-gated inwardly rectifying potassium channel KCNH2 (Homo sapiens) (UniProt Q12809)
# Test: Human Ether-a-go-go-Related Gene (hERG) channel small molecule antagonists: fluorescence cell-based qHTS assay (AID 1671200); further: nearly all actives have a fitted effect of over 50% in size
# Settings: hERG-U2OS cells, FluxOR thallium flux fluorescence; series mostly up to 76.8 µM; activity change, negative = inhibition: at the top concentration
# From the text: National Center for Advancing Translational Sciences [NCATS]
# U.S. Environmental Protection Agency [EPA]
# National Institutes of Environmental Health Sciences [NIEHS]
# National Toxicology Program [NTP]
# U.S. Food and Drug Administration [FDA]
# Mutations in the hERG channel cause Long QT (LQT) syndrome. LQT syndrome is a cardiac disorder which can cause ventricle arrhythmia and sudden death. Additionally, compounds which block the hERG channel can cause acquired LQT syndrome. Several FDA approved drugs have been removed from the market due to their hERG blocking activity. A cell-based hERG channel inhibition assay can be used to screen chemical compounds that inhibit hERG channel. This assay measures hERG channel activity using thallium ions as surrogate ions to measure potassium into the cells.
# Tox21 Assay Protocol Summary:
# hERG-U2OS cells were resuspended in culture medium and dispensed into 1536-well, black wall/clear-bottom plates at 1000cells/well/3uL using a Multidrop Combi dispenser (Thermo Fisher, Waltham, MA). After plates were incubated at 37 C overnight, 3 uL of Loading Buffer provided by FluxOR II Potassium Ion Channel Assay kit (Thermo, Carlsbad, CA) was added to each well. The assay plates were then incubated at room temperature in the dark for 1h. […] After the assay plates were incubated at room temperature for 10 min, 1 uL of Stimulus Buffer provided by FluxOR II Potassium Ion Channel Assay kit was added into each well and fluorescence intensity (480nm excitation/540nm emission) was continuously measured for 2 min at 1 second intervals using a Functional Drug Screening System (FDSS) 7000EX kinetic plate reader (Hamamatsu, Japan).
# On the % scale 0 is the no-effect control and ±100 the full control effect; potency means the concentration at half of the fitted maximal effect.
# Voltage-gated inwardly rectifying potassium channel KCNH2 (Homo sapiens), sequence (Q12809 whole entry, looked up): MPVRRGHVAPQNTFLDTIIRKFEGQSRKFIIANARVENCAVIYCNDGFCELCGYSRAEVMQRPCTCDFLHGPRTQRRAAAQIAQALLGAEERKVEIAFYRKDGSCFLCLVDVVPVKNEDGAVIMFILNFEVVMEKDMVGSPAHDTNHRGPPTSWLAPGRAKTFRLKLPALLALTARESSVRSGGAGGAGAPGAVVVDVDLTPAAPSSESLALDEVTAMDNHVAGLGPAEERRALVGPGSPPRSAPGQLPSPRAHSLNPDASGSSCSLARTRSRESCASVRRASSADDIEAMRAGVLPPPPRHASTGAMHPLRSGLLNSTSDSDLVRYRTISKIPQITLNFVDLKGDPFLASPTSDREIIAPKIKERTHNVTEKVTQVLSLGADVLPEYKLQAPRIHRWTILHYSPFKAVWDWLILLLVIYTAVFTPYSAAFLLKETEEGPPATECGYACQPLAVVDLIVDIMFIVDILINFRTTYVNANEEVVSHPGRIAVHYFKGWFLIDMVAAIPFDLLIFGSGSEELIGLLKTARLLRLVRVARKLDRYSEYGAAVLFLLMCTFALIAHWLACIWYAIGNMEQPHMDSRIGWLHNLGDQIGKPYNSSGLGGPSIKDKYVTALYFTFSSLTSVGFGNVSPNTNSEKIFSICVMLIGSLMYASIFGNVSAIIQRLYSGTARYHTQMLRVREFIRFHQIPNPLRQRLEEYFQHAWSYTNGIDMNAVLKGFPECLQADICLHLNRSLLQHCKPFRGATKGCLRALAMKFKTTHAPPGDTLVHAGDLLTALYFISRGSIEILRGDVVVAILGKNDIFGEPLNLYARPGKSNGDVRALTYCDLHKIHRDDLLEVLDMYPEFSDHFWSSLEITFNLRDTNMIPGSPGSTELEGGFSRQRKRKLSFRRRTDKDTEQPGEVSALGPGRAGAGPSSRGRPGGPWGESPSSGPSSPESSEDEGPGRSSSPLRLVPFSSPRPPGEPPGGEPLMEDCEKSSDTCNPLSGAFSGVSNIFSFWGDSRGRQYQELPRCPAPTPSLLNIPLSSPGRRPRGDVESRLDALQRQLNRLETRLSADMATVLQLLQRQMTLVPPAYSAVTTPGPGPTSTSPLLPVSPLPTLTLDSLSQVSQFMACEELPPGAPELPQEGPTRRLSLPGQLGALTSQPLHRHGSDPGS
Compound,"activity change, negative = inhibition",Potency
COc1cc(C(=O)N2CCOCC2)cc(OC)c1OC,-1.51% [at 35.3 µM] (inactive),–
CCCOCC(C)OCC(C)O (stereo not given),1.73% (inactive),–
COC(=O)c1ccc(C(=O)OC)c(C(=O)OC)c1,-2.87% (inactive),–
CC(CCO)CCCC(C)(C)O (stereo not given),3.94% (inactive),–
C=CC(=O)N1CCOCC1,1.08% (inactive),–
Cc1c(F)cc2c(=O)c(C(=O)O)cn3c2c1CCC3C (stereo not given),1.7% [at 35.3 µM] (inactive),–
C=C(C)C1CC=C(C)C(O)C1 (stereo not given),1.08% (inactive),–
CCCCCCCCCCCCCCCCCC(=O)OCCCCCCCCCCCCCC(C)C,-1.61% (inactive),–
CCN1CCCC(OC(=O)C(c2ccccc2)c2ccccc2)C1 (stereo not given),–,3.38 µM (active)
COc1ccc(NC(C)=O)cc1,2.53% (inactive),–
C1CCCCCCCCCCC1,-1.65% [at 15.8 µM] (inactive),–
CC(C)(C)CC(C)(C)N,-8.1% (inactive),–
O=C(O)Cc1cc(I)c(Oc2cc(I)c(O)c(I)c2)c(I)c1,13% [at 35.3 µM] (inactive),–
CC/C=C\C#N,0.836% (inactive),–
O=C(O)/C=C/c1ccc(/C=C/C(=O)O)cc1,2.05% [at 35.3 µM] (inactive),–
CCOC(=O)Nc1ccc2c(c1)N(C(=O)CCN1CCOCC1)c1ccccc1S2,-19.2% [at 35.3 µM] (inactive),–
CC1(C)OC(=O)Nc2ccc(Br)cc21,4.77% [at 35.3 µM] (inactive),–
CC(=O)c1ccc(C)cc1,4.41% (inactive),–
CC(C)[N+](C)(C)CC(O)COc1cccc2ccccc12 (stereo not given),2.34% [at 35.3 µM] (inactive),–
C[C@H](O)C(=O)Nc1c(I)c(C(=O)NC(CO)CO)c(I)c(C(=O)NC(CO)CO)c1I,1.77% [at 35.3 µM] (inactive),–

Compound,"activity change, negative = inhibition",Potency
CC(C)CCCC(C)NCCC(C)C (stereo not given),0.317% [at 35.3 µM] (inactive),–
Nc1cc(N)cc(C(=O)O)c1,-4.23% (inactive),–
Nc1ccn(C2CO[C@H](CO)O2)c(=O)n1 (stereo not given in full),-15.5% [at 35.3 µM] (inactive),–
Cc1cc(C)c(NC(=O)CN(CC(=O)O)CC(=O)O)c(C)c1Br,2.35% [at 35.3 µM] (inactive),–
CN(C)C(=O)Nc1ccccc1,1.19% (inactive),–
COc1cc(O)cc(O)c1,-1.07% [at 35.3 µM] (inactive),–
CN(C)CCn1nnnc1SCC1=C(C(=O)O)N2C(=O)[C@@H](NC(=O)Cc3csc(N)n3)[C@H]2SC1,0.569% [at 35.3 µM] (inactive),–
COCCOC(=O)CC#N,-0.137% (inactive),–
NC(=O)c1c(Cl)cccc1Cl,-2.06% (inactive),–
OC[C@H]1O[C@@H]2O[C@H]3[C@H](O)[C@@H](O)[C@@H](O[C@H]4[C@H](O)[C@@H](O)[C@@H](O[C@H]5[C@H](O)[C@@H](O)[C@@H](O[C@H]6[C@H](O)[C@@H](O)[C@@H](O[C@H]7[C@H](O)[C@@H](O)[C@@H](O[C@H]8[C@H](O)[C@@H](O)[C@@H](O[C@H]9[C@H](O)[C@@H](O)[C@@H](O[C@H]1[C@H](O)[C@H]2O)O[C@@H]9CO)O[C@@H]8CO)O[C@@H]7CO)O[C@@H]6CO)O[C@@H]5CO)O[C@@H]4CO)O[C@@H]3CO,0.899% [at 35.3 µM] (inactive),–
CC(C)c1cccc(O)c1,0.802% (inactive),–
CCCCCC[C@@H](CCC)C(=O)O,-1.67% [at 35.3 µM] (inactive),–
NC(=O)c1ncn([C@@H]2O[C@H](CO)[C@@H](O)[C@H]2O)c1O,15.7% [at 35.3 µM] (inactive),–
CC(=O)CCc1ccc(O)cc1,1.84% (inactive),–
CC1=CCC2C(C1)C2(C)C (stereo not given),-0.324% (inactive),–
C#CC(O)C(CC)CCCC (stereo not given),-15% (inactive),–
c1cc(CN2CCCCC2)cc(OCCCNc2nc3ccccc3s2)c1,–,8.49 µM (active)
COC(C(=O)O)c1ccccc1 (stereo not given),-4.28% (inactive),–
C1=C\CC/C=C\CC/C=C\CC/1,3.16% (inactive),–
CCCCCCC(CCCCCCCCCCC(=O)OCC(COC(C)=O)OC(C)=O)OC(C)=O (stereo not given),-0.961% [at 35.3 µM] (inactive),–
